Test results taken from the supplement of paper PMC11006884.
Targets with a hit are over-represented here; the source holds about 6,500 in all. About 2% of all pairs of compound and target were hits.

What follows are targets tested with COC(=O)C#Cc1ccccc1 [methyl 3-phenylpropiolate] (assay: log2 ratio of iodoacetamide-alkyne labeling of the cysteine site, DMSO over compound (competition); higher = stronger covalent engagement of the cysteine by the compound, active = 1 or more). Conditions: 500 µM; treatment time 1 h; system: HEK293T cell lysate.
Method in brief: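 Reporter intensities give each cysteine's log2 competition ratio as the mean of control channels over the mean of compound channels. The samples were HEK293T lysate (2 mg/mL) given vehicle or electrophile (500 µM, 1 h, ambient temperature), then iodoacetamide alkyne (1 h), followed by click coupling to sCIP-TMT reagents, pooling, trypsin digestion overnight at 37 °C, streptavidin enrichment, acid elution, Orbitrap Eclipse LC-MS/MS with FAIMS and FragPipe quantification. Duplicate channels and three replicates were run, and cysteines quantified in only one replicate were discarded.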

Chain of UniProt Q14684 (Q14684 whole entry, looked up): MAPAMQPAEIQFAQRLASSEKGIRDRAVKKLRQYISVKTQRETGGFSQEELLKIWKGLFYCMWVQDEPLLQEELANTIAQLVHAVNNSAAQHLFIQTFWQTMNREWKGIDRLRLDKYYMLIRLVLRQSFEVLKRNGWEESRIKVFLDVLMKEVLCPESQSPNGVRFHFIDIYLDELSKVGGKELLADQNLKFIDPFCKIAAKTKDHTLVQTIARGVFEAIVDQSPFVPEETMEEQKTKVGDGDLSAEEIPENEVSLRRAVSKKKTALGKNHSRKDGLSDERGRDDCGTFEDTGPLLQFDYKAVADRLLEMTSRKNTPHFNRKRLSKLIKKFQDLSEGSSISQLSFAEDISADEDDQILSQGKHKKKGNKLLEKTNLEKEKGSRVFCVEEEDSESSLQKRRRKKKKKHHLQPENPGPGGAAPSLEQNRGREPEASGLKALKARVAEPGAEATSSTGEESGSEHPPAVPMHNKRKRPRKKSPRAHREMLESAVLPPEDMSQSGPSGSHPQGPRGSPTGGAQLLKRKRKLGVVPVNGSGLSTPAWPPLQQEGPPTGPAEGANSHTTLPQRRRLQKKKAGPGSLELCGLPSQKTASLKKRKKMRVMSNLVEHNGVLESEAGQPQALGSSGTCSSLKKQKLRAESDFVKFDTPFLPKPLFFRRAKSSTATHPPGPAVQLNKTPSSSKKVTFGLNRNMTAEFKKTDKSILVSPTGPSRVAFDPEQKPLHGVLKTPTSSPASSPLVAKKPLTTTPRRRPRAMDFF
Chain of UniProt Q14674 (Q14674 whole entry, looked up): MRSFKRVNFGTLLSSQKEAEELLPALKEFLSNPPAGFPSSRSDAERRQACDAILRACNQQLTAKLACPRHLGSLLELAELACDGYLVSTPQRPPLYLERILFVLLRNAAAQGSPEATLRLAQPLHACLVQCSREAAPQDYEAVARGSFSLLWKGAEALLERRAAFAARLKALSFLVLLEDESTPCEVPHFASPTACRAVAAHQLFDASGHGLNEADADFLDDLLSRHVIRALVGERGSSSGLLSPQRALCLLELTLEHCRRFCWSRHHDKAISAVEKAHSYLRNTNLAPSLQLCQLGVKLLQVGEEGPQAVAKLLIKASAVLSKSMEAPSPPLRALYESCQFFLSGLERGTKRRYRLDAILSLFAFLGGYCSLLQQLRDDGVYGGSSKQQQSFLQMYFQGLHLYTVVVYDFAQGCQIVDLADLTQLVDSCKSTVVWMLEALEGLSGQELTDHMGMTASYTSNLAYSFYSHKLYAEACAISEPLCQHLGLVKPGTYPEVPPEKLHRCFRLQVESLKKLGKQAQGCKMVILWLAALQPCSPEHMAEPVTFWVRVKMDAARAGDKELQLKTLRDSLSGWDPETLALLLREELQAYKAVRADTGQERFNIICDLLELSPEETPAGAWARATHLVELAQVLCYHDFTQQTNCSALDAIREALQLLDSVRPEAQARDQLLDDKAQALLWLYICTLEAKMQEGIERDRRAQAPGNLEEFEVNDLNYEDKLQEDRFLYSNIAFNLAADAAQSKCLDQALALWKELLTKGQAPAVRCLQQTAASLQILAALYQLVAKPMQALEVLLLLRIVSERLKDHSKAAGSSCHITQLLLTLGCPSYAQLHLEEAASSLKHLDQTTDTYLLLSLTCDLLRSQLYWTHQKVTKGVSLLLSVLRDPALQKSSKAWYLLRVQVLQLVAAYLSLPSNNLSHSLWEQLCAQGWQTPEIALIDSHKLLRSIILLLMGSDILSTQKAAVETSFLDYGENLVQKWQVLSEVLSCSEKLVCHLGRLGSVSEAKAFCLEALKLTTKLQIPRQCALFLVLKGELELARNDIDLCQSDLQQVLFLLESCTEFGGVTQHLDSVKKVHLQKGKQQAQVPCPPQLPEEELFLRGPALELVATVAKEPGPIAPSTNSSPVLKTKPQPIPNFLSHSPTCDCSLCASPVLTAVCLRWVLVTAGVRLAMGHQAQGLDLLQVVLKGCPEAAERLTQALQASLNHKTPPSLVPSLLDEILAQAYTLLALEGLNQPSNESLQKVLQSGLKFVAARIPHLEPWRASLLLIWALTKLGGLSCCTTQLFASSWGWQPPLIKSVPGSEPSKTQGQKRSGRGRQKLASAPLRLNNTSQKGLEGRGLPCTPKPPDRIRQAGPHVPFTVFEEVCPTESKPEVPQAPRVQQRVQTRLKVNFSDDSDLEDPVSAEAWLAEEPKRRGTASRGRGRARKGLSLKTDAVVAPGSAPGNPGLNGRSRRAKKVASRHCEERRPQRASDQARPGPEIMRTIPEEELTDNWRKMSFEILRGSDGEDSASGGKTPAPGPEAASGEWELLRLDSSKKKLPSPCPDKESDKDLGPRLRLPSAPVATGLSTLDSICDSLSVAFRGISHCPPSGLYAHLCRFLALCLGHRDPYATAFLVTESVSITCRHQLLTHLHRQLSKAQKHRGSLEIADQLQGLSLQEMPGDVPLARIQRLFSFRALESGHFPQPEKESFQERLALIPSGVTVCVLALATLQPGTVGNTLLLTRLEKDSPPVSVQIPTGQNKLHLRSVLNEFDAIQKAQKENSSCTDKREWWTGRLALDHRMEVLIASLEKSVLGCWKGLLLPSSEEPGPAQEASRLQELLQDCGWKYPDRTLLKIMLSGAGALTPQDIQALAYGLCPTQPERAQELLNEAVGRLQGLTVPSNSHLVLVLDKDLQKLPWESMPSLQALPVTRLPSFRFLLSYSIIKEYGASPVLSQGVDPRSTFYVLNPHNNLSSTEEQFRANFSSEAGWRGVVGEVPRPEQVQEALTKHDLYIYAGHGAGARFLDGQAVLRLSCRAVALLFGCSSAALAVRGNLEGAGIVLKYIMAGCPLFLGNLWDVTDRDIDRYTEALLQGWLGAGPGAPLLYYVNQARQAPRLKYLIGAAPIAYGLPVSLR
Chain of UniProt P53396 (P53396 whole entry, looked up): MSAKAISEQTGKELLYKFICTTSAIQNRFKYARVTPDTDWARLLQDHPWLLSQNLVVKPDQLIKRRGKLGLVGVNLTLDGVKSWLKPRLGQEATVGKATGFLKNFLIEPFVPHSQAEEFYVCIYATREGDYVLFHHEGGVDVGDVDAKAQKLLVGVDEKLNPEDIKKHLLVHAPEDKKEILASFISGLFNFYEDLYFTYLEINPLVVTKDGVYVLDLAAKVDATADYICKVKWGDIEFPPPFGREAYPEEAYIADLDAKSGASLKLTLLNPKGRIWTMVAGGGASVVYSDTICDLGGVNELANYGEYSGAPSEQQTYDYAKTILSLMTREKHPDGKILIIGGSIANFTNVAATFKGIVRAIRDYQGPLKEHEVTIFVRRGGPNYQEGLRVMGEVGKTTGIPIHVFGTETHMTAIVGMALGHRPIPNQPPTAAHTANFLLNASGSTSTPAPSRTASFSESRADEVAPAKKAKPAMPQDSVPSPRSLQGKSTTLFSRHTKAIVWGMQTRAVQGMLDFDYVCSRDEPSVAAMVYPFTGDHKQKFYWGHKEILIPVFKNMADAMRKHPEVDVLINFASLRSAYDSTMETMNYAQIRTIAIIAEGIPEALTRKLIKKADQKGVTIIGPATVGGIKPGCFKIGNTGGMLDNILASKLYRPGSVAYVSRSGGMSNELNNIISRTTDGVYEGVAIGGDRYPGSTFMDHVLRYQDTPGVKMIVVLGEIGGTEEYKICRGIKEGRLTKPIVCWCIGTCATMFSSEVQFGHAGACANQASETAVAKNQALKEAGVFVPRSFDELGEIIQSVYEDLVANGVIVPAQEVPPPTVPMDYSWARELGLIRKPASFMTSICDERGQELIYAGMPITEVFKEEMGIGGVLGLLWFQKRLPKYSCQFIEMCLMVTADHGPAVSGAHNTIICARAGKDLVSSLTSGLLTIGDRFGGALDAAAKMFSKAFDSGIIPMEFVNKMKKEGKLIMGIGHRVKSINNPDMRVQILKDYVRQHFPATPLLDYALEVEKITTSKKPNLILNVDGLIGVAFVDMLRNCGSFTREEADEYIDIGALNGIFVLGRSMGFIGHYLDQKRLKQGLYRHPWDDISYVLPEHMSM
Chain of UniProt Q5JRX3 (Q5JRX3 whole entry, looked up): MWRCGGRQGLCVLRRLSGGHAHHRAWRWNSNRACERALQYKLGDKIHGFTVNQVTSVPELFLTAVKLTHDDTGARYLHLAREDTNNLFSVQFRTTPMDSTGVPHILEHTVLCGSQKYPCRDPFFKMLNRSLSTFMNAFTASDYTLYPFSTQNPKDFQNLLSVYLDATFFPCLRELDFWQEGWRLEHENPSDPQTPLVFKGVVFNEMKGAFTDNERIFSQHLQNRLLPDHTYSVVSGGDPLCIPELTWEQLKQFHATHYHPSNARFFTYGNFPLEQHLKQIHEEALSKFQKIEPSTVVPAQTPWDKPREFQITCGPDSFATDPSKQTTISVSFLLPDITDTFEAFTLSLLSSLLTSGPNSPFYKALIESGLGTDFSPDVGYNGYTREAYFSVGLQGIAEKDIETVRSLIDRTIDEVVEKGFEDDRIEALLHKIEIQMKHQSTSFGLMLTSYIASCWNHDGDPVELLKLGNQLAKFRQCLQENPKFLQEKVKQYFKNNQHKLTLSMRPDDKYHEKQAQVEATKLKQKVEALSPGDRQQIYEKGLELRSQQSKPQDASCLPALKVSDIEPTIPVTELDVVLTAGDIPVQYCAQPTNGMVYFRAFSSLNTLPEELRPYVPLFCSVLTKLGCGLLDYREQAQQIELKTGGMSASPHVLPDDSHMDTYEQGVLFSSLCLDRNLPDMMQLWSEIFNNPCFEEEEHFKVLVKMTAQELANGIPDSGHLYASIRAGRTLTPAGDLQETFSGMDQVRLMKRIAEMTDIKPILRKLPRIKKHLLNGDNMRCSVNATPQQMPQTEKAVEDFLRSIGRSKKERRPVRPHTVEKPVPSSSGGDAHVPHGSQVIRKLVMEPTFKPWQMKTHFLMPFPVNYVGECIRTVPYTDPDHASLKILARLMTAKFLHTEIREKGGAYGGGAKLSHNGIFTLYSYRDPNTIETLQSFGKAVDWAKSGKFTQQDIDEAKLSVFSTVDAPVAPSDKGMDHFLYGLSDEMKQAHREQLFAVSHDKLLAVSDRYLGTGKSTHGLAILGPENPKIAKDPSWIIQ

Q: BMS1 C725 (UniProt Q14692) was tested. Which “log2 ratio of iodoacetamide-alkyne labeling” value (from here on “log2 ratio”) did it give?
A: 1.27 (active)

Q: Which “log2 ratio” value does the source give for NCAPH C316 (UniProt Q15003) here?
A: -0.0371 (inactive)

Q: For UniProt P62753_C12, which “log2 ratio” value is on record?
A: 0.196 (inactive)

Q: Which “log2 ratio” value does the source give for OGDH C802 (UniProt Q02218) here?
A: -0.0839 (inactive)

Q: Which “log2 ratio” value does the source give for LLGL1 C697 (UniProt Q15334) here?
A: 0.999 (inactive)

Q: For RPS27A C144 (UniProt P62979), which “log2 ratio” value is on record?
A: -0.175 (inactive)

Q: For HK2 C158 (UniProt P52789), which “log2 ratio” value is on record?
A: 0.246 (inactive)

Q: With UniProt P62854_C77 as the target, how does the “log2 ratio” value read?
A: 0.434 (inactive)

Q: With PITRM1 C313 (UniProt Q5JRX3) as the target, how does the “log2 ratio” value read?
A: 0.195 (inactive)

Q: For UniProt Q14574_C804, which “log2 ratio” value is on record?
A: 0.812 (inactive)

Q: For RRP1B C628 (UniProt Q14684), which “log2 ratio” value is on record?
A: 0.838 (inactive)

Q: SQSTM1 C113 (UniProt Q13501) was tested. Which “log2 ratio” value did it give?
A: 1.2 (active)

Q: Which “log2 ratio” value does the source give for UniProt Q08170_C115 here?
A: -0.0754 (inactive)

Q: For SMC1A C987 (UniProt Q14683), which “log2 ratio” value is on record?
A: 0.473 (inactive)

Q: How did the “log2 ratio” value turn out when NDUFA5 C17 (UniProt Q16718) was run?
A: 0.144 (inactive)

Q: For ACLY C20 (UniProt P53396), which “log2 ratio” value is on record?
A: 0.357 (inactive)

Q: FHL1 C71 (UniProt Q13642) was tested. Which “log2 ratio” value did it give?
A: 0.0627 (inactive)

Q: Which “log2 ratio” value does the source give for HNRNPU C450 (UniProt Q00839) here?
A: 0.018 (inactive)

Q: With GTF2I C80 (UniProt P78347) as the target, how does the “log2 ratio” value read?
A: 0.0358 (inactive)

Q: How did the “log2 ratio” value turn out when UniProt P60709_C217 was run?
A: 0.0537 (inactive)

Q: How did the “log2 ratio” value turn out when UniProt P62273_C39 was run?
A: 0.0855 (inactive)

Q: Which “log2 ratio” value does the source give for PIN1 C57 (UniProt Q13526) here?
A: -0.187 (inactive)

Q: Which “log2 ratio” value does the source give for LLGL1 C1059 (UniProt Q15334) here?
A: 0.241 (inactive)

Q: With NUMA1 C961 (UniProt Q14980) as the target, how does the “log2 ratio” value read?
A: 1.55 (active)

Q: How did the “log2 ratio” value turn out when NOTCH2 C1357 (UniProt Q04721) was run?
A: 1.55 (active)

Q: How did the “log2 ratio” value turn out when TLE3 C528 (UniProt Q04726) was run?
A: 1.34 (active)

Q: How did the “log2 ratio” value turn out when PCM1 C957 (UniProt Q15154) was run?
A: 2.43 (active)

Q: For ESPL1 C294 (UniProt Q14674), which “log2 ratio” value is on record?
A: 0.577 (inactive)

Q: With NUMA1 C658 (UniProt Q14980) as the target, how does the “log2 ratio” value read?
A: -0.0504 (inactive)

Q: With RPL7A C174 (UniProt P62424) as the target, how does the “log2 ratio” value read?
A: -0.0802 (inactive)

Q: How did the “log2 ratio” value turn out when UniProt Q5H9R7_C467 was run?
A: 0.103 (inactive)

Q: For NUP98 C1312 (UniProt P52948), which “log2 ratio” value is on record?
A: 0.426 (inactive)

Q: With MARS C12 (UniProt P56192) as the target, how does the “log2 ratio” value read?
A: 0.428 (inactive)

Q: How did the “log2 ratio” value turn out when GFPT1 C55 (UniProt Q06210) was run?
A: 0.387 (inactive)

Q: For FHL3 C150 (UniProt Q13643), which “log2 ratio” value is on record?
A: 0.146 (inactive)

Q: Which “log2 ratio” value does the source give for DYNC1H1 C4510 (UniProt Q14204) here?
A: 0.182 (inactive)
